Bioassay records (PubChem BioAssay)
ADAM17 inh – inhibits human ADAM17; 0.83% of 370,000 active; AID 720648; recombinant ADAM17, EDANS/DABCYL FRET peptide cleavage; inhibition, % at 6.95 µM; P78536;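 active means inhibition above the mean of compounds lying between control limits plus 3 SD, set per campaign, cut at about 8.5% in these data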;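 further: 0% = DMSO-only wells as the low control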
ADAM10 inh – ADAM10 inhibition, QFRET primary screen | recombinant ADAM10, EDANS/DABCYL FRET peptide cleavage, 3 h | 0.62% of 370,000 active | inhibition, % at 7 µM | O14672 | AID 720582;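 active means inhibition above a per-campaign cutoff equal to the mean of compounds falling between control-based bounds plus 3 SD, cut at about 20% in these data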;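 further: 0% = DMSO wells while the 100% control is not disclosed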
Target sequence (O14672 214-748 limits assumed): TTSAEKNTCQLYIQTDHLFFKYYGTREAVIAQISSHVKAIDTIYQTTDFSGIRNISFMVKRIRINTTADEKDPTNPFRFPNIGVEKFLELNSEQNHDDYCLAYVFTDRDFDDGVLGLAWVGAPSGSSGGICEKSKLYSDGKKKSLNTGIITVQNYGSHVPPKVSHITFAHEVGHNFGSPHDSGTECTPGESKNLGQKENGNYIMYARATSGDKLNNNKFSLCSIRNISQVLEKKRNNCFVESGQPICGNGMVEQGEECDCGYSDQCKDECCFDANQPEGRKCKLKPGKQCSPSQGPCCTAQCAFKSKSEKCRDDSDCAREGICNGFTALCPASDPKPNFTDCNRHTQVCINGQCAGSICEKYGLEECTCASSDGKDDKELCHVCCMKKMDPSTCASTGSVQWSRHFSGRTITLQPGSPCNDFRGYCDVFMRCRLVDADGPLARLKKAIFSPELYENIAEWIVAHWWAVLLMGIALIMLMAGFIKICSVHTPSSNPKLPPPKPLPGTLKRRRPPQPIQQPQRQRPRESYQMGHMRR
aDG glyco up – increases alpha dystroglycan glycosylation; Pro5-aDG cells, alpha-DG glycosylation AlphaScreen (IIH6); 0% Pro5, 100% B10-LARGE cell signal; activation, % at 10 µM; 0.22% of 360,000 active; AID 624168;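 active means activation of at least 8% versus controls, or a plate z-score of at least 8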;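 further: Pro5 are CHO cells carrying HIG-tagged alpha-DG that lacks glycosylation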
GRIN3A LBD mod – modulators (binders) of human NR3A ligand-binding domain; NR3A LBD differential scanning fluorimetry, Tm shift; 0% = protein alone, 100% = glycine-bound protein; Tm shift relative to glycine control, % at 25 µM; 2.5% of 340,000 active; AID 1259313;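 active means melting temperature shift of at least 10% of the positive control shift, at one fixed dose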
FAS TE block – blocks the thioesterase domain of human fatty acid synthase; recombinant FAS-TE, OMFH fluorogenic substrate, fluorescence endpoint; inhibition, % at 15 µM; P49327; AID 602261; 0.67% of 360,000 active;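 active means compounds whose normalised, plate-corrected inhibition of enzyme fluorescence in the single-dose primary screen is 50% or more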;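 further: 0% = DMSO with enzyme and 100% = substrate without enzyme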
Starred values were filed as active, the others as inactive; i = inactive; nt = not tested or not shown. In the library only some 4% were active in any assay of this set; here they are far more common.

SMILES | ADAM17 inh | ADAM10 inh | aDG glyco up | GRIN3A LBD mod | FAS TE block
Cc1nnn(-c2nonc2N)c1C(=O)N/N=C/c1cccc2ccccc12 | -5 | -10 | -1 | 33* | -2
CCOc1ccc(C(=O)CCC(=O)N(CC)CC(=O)NCc2ccc(Cl)cc2)cc1 | -5 | -2 | 0 | 13* | 9
CN1CCN(C(=S)c2ccc(Cl)cc2)CC1 | -1 | 7 | 0 | 10* | -3
C=CCn1c(O)c(N=Nc2ccccc2O)c2ccccc21 | -2 | -1 | 0 | 15* | -10
CCc1ccccc1NC(=O)CN1CCN(C(=O)CN2C(=O)NC3(CCCC3)C2=O)CC1 | -4 | -14 | 0 | 0 | -7
CCOC(=O)c1c(NC(=O)c2cc3n(n2)C(C(F)(F)F)CC(c2ccccc2)N3)sc(C)c1C (configuration not stated) | 2 | 1 | 0 | 18* | 0
COc1ccc(CC(=O)Nc2ccc(OC)nc2)cc1 | 0 | 6 | 0 | -1 | -11
Cc1ncsc1C(=O)N1CCCC(C(=O)c2ccc3ccccc3c2)C1 (configuration not stated) | -17 | -56 | 0 | -1 | -7
Cc1nn(Cc2ccc(Cl)cc2Cl)c(C)c1NC(=O)c1ccc(COc2cc(Cl)ccc2Cl)o1 | -2 | -3 | 2 | 2 | 17
CCc1cccc(CC)c1NC(=O)NC1CCCCC1 | -3 | -2 | 0 | 13* | -5
O=C(O)c1ccc(Cl)c(N2C(=O)Nc3ccccc3N2O)c1 | -5 | -7 | 0 | 0 | -6
O=C(OCc1c(-c2ccccc2)ncc2ccccc12)c1ccc(C(F)(F)F)cc1 | -6 | -6 | 0 | -30 | 36
CCOC1=C2[C@@H](CN(S(=O)(=O)c3ccc(C)cc3)[C@H]2c2ccccc2)[C@H]2C(=O)N(c3ccccc3)C(=O)[C@H]2C1 | -4 | -19 | 0 | nt | 28
Nc1cccc(-c2nc3ncccc3o2)c1 | -4 | -5 | 0 | 1 | -6
Cc1cccc(-c2noc(CCCC(=O)NCC3CCCO3)n2)c1 (configuration not stated) | -4 | -3 | 0 | -1 | -3
CC1CCN(S(=O)(=O)c2ccc(C(=O)OC(C)C(=O)NC3CCCCC3C)cc2)CC1 (configuration not stated) | -2 | -4 | 0 | 1 | -6
COC(=O)CCC/C=C1/SCC(NC(=O)c2ccccc2)C1=O (configuration not stated) | 12* | 1 | 0 | -1 | -28
O=C(O)CCN1C(=O)/C(=C/c2cn(-c3ccccc3)nc2-c2cccs2)SC1=S | -5 | 1 | 0 | 29* | 1
Nc1nnc(SCCOc2cccc(Br)c2)s1 | -2 | -1 | 0 | 13* | -1
O=C(Nc1ccc(-n2ccnc2P(=O)(O)c2ccccc2)cc1)c1ccccc1Cl | -2 | 7 | 0 | 1 | -7
Cc1cc(C)n(CC(=O)N/N=C/c2c[nH]c3ccccc23)n1 | 3 | 14 | 0 | -1 | 6
O=C(CN1CCN(c2ccccc2Cl)CC1)NC1CCCc2ccccc21 (configuration not stated) | -2 | 2 | 0 | 4 | 17
S=C(Nc1ccccc1)N1CCN(c2ccccc2)CC1 | -3 | 0 | 0 | -2 | 1
COc1ccc(/C=N/Nc2nc(-c3cccnc3)nc3ccccc23)cc1OC | -24 | -54 | 0 | -18 | -2
O=c1ccn([C@@H]2O[C@H](CNS(=O)(=O)C3CC3)[C@@H](O)[C@H]2O)c(=O)[nH]1 | -2 | -8 | 0 | 14* | -9
SMILES | ADAM17 inh | ADAM10 inh | aDG glyco up | GRIN3A LBD mod | FAS TE block
CC(=O)Nc1ccc(C(=O)Nc2cc(C(F)(F)F)ccc2-n2cnc3ccccc32)cc1 | -2 | 6 | 0 | -3 | -1
O=C(Nc1ccc(S(=O)(=O)N2CCCC2)cc1)c1ccc([N+](=O)[O-])o1 | nt | nt | 0 | 27* | -4
C/C(=N\N=C1\NC(=O)C(CC(=O)Nc2ccc(C)c(Cl)c2)S1)C(C)(C)C (configuration not stated) | 2 | 6 | 0 | 20* | 33
CCCCCC1CC(=O)NC1(C(=O)OCC)C(=O)OCC (configuration not stated) | -3 | -14 | 0 | 0 | 1
COc1cc(OC)cc(C(=O)Nc2nnc(NC(=S)Nc3ccccc3)s2)c1 | nt | nt | 1 | 26* | 9
CCCCCCc1ccc(-c2ncc(N)cn2)cc1 | 4 | -3 | 0 | 11* | 29
CCCCn1c(C)cc(C)c(S(=O)(=O)c2ccccc2C)c1=O | -3 | 6 | 0 | 3 | 18
COc1ccc(CNC(=O)C(C)OC(=O)C23CC4CC(CC(O)(C4)C2)C3)cc1 (configuration not stated) | 1 | 6 | 0 | 0 | -7
O=C(CCN1C(=O)CSc2ccccc21)Nc1ccc(OC(F)(F)F)cc1 | 2 | 5 | 0 | -2 | 16
Cc1ccc(-n2c(C)cc(C3N=C(N)Nc4nc5ccccc5n43)c2C)c(C)c1 (configuration not stated) | 3 | 7 | 0 | -23 | -8
O=C(Nc1cccc(Cl)c1)c1ccc(F)c(S(=O)(=O)NCc2cccs2)c1 | 6 | 14 | 1 | 13* | 17
Cc1cccn2c(=O)c(/C=C(\C#N)C(=O)NCc3ccco3)c(N3CCCC(C)C3)nc12 (configuration not stated) | -8 | -28 | 0 | 2 | 41
O=C(Nc1nnc(Cc2ccc(Cl)cc2)s1)c1cccs1 | -2 | 2 | 0 | 12* | -8
Cc1ccc(NC(=O)CCC(=O)OC(C)C(=O)c2ccccc2)cc1 (configuration not stated) | -1 | -4 | 0 | 1 | -4
COCCOc1cc(N2C(=O)CSCC2=O)c(Cl)cc1Cl | 2 | 8 | 0 | 12* | -7
CCCc1c(C(=O)N/N=C/c2cccnc2)nnn1-c1nonc1N | -5 | 1 | 0 | 32* | -3
Fc1ccc2[nH]c3c(N4CCc5ccccc5C4)ncnc3c2c1 | -16 | -50 | 2 | 23* | 14
Cc1ccc(N(CC(=O)Nc2ccccc2C(=O)NCc2ccco2)S(=O)(=O)c2ccccc2)cc1C | -6 | 4 | 0 | -1 | 28
O=C(COC(=O)CCc1nc2ccccc2c(=O)[nH]1)NC(=O)NC1CCCC1 | 1 | -12 | 0 | 12* | 4
Cc1ccc(OCC(=O)Nc2ccc3c(c2)OCO3)cc1C | 2 | 3 | 0 | 0 | 2
C[C@]12CCC(O)CC1CCC1C2CC[C@]2(C)C(c3cc(C(F)(F)F)n[nH]3)CCC12 (some centres not stated) | -4 | -6 | 0 | 24* | 26
CC(C)CCNC(=O)NC(=O)COC(=O)/C=C/c1cccc([N+](=O)[O-])c1 | -3 | 3 | 0 | 0 | 12
O=C(C1CCCCC1)n1ccc2ccc(-c3ccc4ccn(Cc5ccccc5)c4c3)cc21 | -10 | -37 | nt | nt | nt
COc1ccc(-n2nnnc2-c2ccc(S(C)(=O)=O)cc2Cl)cc1 | -5 | 2 | 0 | 3 | -7
O=C(CSc1nc2ccccc2o1)Nc1ccc(Cl)cc1 | -1 | -1 | 0 | 19* | 18
